From PubChem BioAssay (NCATS)
Inconclusive results are not listed. Where a call stands in place of a potency, no number is given. Active and inactive are the calls of the source. Unless noted, calls follow the shape of the full dose curve.

assay: Confirmatory qHTS for VERO E6 Cytotoxicity Assay: Counterscreen for SARS-CoV-2 CPE Assay (AID 1508605); details: cell viability luminescence; series mostly up to 20 µM; also: nearly all actives have a fitted effect of over 60% in size

| Structure (SMILES) | Potency |
| --- | --- |
| CNCCC(Oc1ccc(C(F)(F)F)cc1)c1ccccc1 (stereo not given) | inactive |
| O=C(O)C(=O)c1cn(Cc2ccccc2)c2ccc(-c3ccc(OC(F)(F)F)cc3)cc12 | inactive |
| CNCCCC1c2ccccc2C=Cc2ccccc21 | inactive |
| CC(CN(C)C)CN1c2ccccc2CCc2ccccc21 (stereo not given) | inactive |
| CCCNCC(O)COc1ccccc1C(=O)CCc1ccccc1 (stereo not given) | inactive |
| CC(CN1c2ccccc2Sc2ccccc21)N(C)C (stereo not given) | inactive |
| CN(C)CCC=C1c2ccccc2C=Cc2ccccc21 | inactive |
| CC1(CN2CCC(n3c(=O)[nH]c4ccccc43)CC2)OCc2ccccc2-n2cccc21 (stereo not given) | inactive |
| COc1ccccc1OCCNCC(O)COc1cccc2[nH]c3ccccc3c12 (stereo not given) | inactive |
| CN(C)C(=O)C(CCN1CCC(O)(c2ccc(Cl)cc2)CC1)(c1ccccc1)c1ccccc1 | inactive |
| CN1CCC(=C2c3ccccc3C=Cc3ccccc32)CC1 | inactive |
| COc1cc2nc(N3CCN(C(=O)C4COc5ccccc5O4)CC3)nc(N)c2cc1OC (stereo not given) | inactive |
| CNCCCN1c2ccccc2CCc2ccccc21 | inactive |
| CN(C)CCC=C1c2ccccc2CCc2ccccc21 | inactive |
| CNCC[C@H](Oc1cccc2ccccc12)c1cccs1 | inactive |

assay: Confirmatory qHTS for activators (rescue) of SARS-CoV-2 Cytopathic Effect (CPE) (AID 1508606); details: Vero E6 SARS-CoV-2 CPE rescue, viability luminescence; series mostly up to 20 µM; also: potency is read from the fitted curve at half-maximal effect; nearly all actives have a fitted effect of over 70% in size

| Structure (SMILES) | Potency |
| --- | --- |
| CC(CN1c2ccccc2Sc2ccccc21)N(C)C (stereo not given) | 11.2 µM (active) |
| COc1ccccc1OCCNCC(O)COc1cccc2[nH]c3ccccc3c12 (stereo not given) | 10 µM (active) |
| CC(=O)Oc1ccccc1C(=O)Nc1ncc([N+](=O)[O-])s1 | 5.01 µM (active) |
| CN(C)CCCN1c2ccccc2Sc2ccc(Cl)cc21 | 11.2 µM (active) |
| CNCC[C@H](Oc1cccc2ccccc12)c1cccs1 | 10 µM (active) |

assay: Primary qHTS for inhibitors of La Crosse Virus (LACV) - induced cell death in SH-SY5Y cells (AID 1508616; active = well fitted inhibition curve with a large enough effect;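 also: top concentration of the series differs between compounds; higher means more rescue of cells from virus-induced death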); details: SH-SY5Y LACV cytopathicity rescue, ATP luminescence, 6 d; series mostly up to 4.29 µM
Method in brief: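 Screening measures cell viability in LACV-infected SH-SY5Y cultures. Compound was added before virus (0.01 MOI), and ATP was detected by luminescence 6 days later.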

| Structure (SMILES) | Potency |
| --- | --- |
| NP(N)(=O)NC(=O)c1ccc(F)cc1 | inactive |
| NCCc1cc(O)c(O)cc1O | inactive |
| CC(O)(CS(=O)(=O)c1ccc(F)cc1)C(=O)Nc1ccc(C#N)c(C(F)(F)F)c1 (stereo not given) | inactive |
| O=c1oc2ccccc2c(O)c1C(CC(O)c1ccc(-c2ccc(Br)cc2)cc1)c1ccccc1 (stereo not given) | inactive |
| N[C@@H](Cc1ccc(Oc2cc(I)c(O)c(I)c2)c(I)c1)C(=O)O | inactive |
